# From PubChem BioAssay (NCATS)
# Inconclusive results are not listed. Where a call stands in place of a potency, no number is given. Active and inactive are the calls of the source. The call rests on the fitted dose curve; in most records, active means well fitted curve in the direction sought with a large enough effect; inconclusive means small, poorly fitted or top-dose-only effect, or another doubt; inactive means no such curve, though single readings can be large; an effect the other way counts as inactive or inconclusive.
# Key:
# [1] = S16 Schwann cell PMP22 intronic element firefly luciferase assay (AID 624032); further: nearly all actives have a fitted effect of over 30% in size
# In short: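 Rat S16 Schwann cells stably carrying a PMP22 intronic element-driven Fluc reporter were seeded overnight, then exposed to compounds for 24 h at 37 °C. Luminescence was normalized to PTC124 (positive control) and DMSO (0% activity).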
# C2A = experiment: qHTS profiling for inhibitors of Plasmodium falciparum proliferation (AID 504749); further: nearly all actives have a fitted effect of over 60% in size; conditions: P. falciparum in erythrocytes, SYBR Green DNA, 72 h; series mostly up to 28.7 µM
# In short: (§1)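 P. falciparum-infected erythrocytes (0.3% parasitemia, 2.5% hematocrit final) were exposed to compounds for 72 h at 37 C in 5% CO2, then lysed with SYBR Green buffer overnight at room temperature; parasite DNA fluorescence was normalized to artemisinin and DMSO controls.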
# CP217 = experiment: as above; conditions: P. falciparum in erythrocytes, SYBR Green DNA, 72 h; series mostly up to 28.7 µM
# In short: as §1
# CP237 = experiment: as above; conditions: P. falciparum in erythrocytes, SYBR Green DNA, 72 h; series mostly up to 28.7 µM
# In short: as §1
# CP260 = experiment: as above; conditions: P. falciparum in erythrocytes, SYBR Green DNA, 72 h; series mostly up to 28.7 µM
# In short: as §1
# CP266 = experiment: as above; conditions: P. falciparum in erythrocytes, SYBR Green DNA, 72 h; series mostly up to 28.7 µM
# In short: as §1
# CP269 = experiment: as above; conditions: P. falciparum in erythrocytes, SYBR Green DNA, 72 h; series mostly up to 28.7 µM
# In short: as §1
# CP335 = experiment: as above; conditions: P. falciparum in erythrocytes, SYBR Green DNA, 72 h; series mostly up to 28.7 µM
# In short: as §1
# DFO2036 = experiment: as above; conditions: P. falciparum in erythrocytes, SYBR Green DNA, 72 h; series mostly up to 28.7 µM
# In short: as §1
# DIV30 = experiment: as above; conditions: P. falciparum in erythrocytes, SYBR Green DNA, 72 h; series mostly up to 28.7 µM
# In short: as §1
# ECU = experiment: as above; conditions: P. falciparum in erythrocytes, SYBR Green DNA, 72 h; series mostly up to 28.7 µM
# In short: as §1
# FAB9 = experiment: as above; conditions: P. falciparum in erythrocytes, SYBR Green DNA, 72 h; series mostly up to 28.7 µM
# In short: as §1
# HB3 = experiment: as above; conditions: P. falciparum in erythrocytes, SYBR Green DNA, 72 h; series mostly up to 28.7 µM
# In short: as §1
# ICS = experiment: as above; conditions: P. falciparum in erythrocytes, SYBR Green DNA, 72 h; series mostly up to 28.7 µM
# In short: as §1
# N140 = experiment: as above; conditions: P. falciparum in erythrocytes, SYBR Green DNA, 72 h; series mostly up to 28.7 µM
# In short: as §1
# P94_40 = experiment: as above; conditions: P. falciparum in erythrocytes, SYBR Green DNA, 72 h; series mostly up to 28.7 µM
# In short: as §1
# PC49 = experiment: as above; conditions: P. falciparum in erythrocytes, SYBR Green DNA, 72 h; series mostly up to 28.7 µM
# In short: as §1
# SC27B = experiment: as above; conditions: P. falciparum in erythrocytes, SYBR Green DNA, 72 h; series mostly up to 28.7 µM
# In short: as §1
# TAB109 = experiment: as above; conditions: P. falciparum in erythrocytes, SYBR Green DNA, 72 h; series mostly up to 28.7 µM
# In short: as §1
# TAB113 = experiment: as above; conditions: P. falciparum in erythrocytes, SYBR Green DNA, 72 h; series mostly up to 28.7 µM
# In short: as §1
# Potency means the concentration at half of the fitted maximal effect.
SMILES,Potency [1],Potency (C2A),Potency (CP217),Potency (CP237),Potency (CP260),Potency (CP266),Potency (CP269),Potency (CP335),Potency (DFO2036),Potency (DIV30),Potency (ECU),Potency (FAB9),Potency (HB3),Potency (ICS),Potency (N140),Potency (P94_40),Potency (PC49),Potency (SC27B),Potency (TAB109),Potency (TAB113)
CCC(=O)O[C@@H](OP(=O)(CCCCc1ccccc1)CC(=O)N1C[C@H](C2CCCCC2)C[C@H]1C(=O)O)C(C)C (some centres undefined),inactive,inactive,inactive,inactive,inactive,inactive,inactive,inactive,inactive,inactive,inactive,inactive,inactive,inactive,inactive,inactive,inactive,inactive,inactive,inactive
CC1CCC(C(C)C)C(OC(=O)c2ccccc2O)C1 (centres undefined),inactive,inactive,inactive,inactive,inactive,inactive,inactive,inactive,inactive,inactive,inactive,inactive,inactive,inactive,inactive,inactive,inactive,inactive,inactive,inactive
Cc1cc(CC(C)CC(C)(C)C)n(O)c(=O)c1 (centres undefined),16.1 µM (active),2.51 µM (active),2.82 µM (active),2.82 µM (active),3.16 µM (active),3.79 µM (active),3.38 µM (active),1.69 µM (active),1.78 µM (active),3.79 µM (active),2.82 µM (active),,8.91 µM (active),2.51 µM (active),1 µM (active),2.82 µM (active),,2.82 µM (active),2.24 µM (active),2.82 µM (active)
CC(C)CN(C[C@@H](OP(=O)(O)O)[C@H](Cc1ccccc1)NC(=O)O[C@@H]1CCOC1)S(=O)(=O)c1ccc(N)cc1,inactive,inactive,inactive,inactive,inactive,inactive,inactive,inactive,inactive,inactive,inactive,inactive,inactive,inactive,inactive,inactive,inactive,inactive,inactive,inactive
CO/N=C(/C(=O)N[C@@H]1C(=O)N2C(C(=O)O)=CCS[C@H]12)c1csc(N)n1,inactive,inactive,inactive,inactive,inactive,inactive,inactive,inactive,inactive,inactive,inactive,inactive,inactive,inactive,inactive,inactive,inactive,inactive,inactive,inactive
CCC(C)n1ncn(-c2ccc(N3CCN(c4ccc(OCC5COC(Cn6cncn6)(c6ccc(Cl)cc6Cl)O5)cc4)CC3)cc2)c1=O (centres undefined),3.22 µM (active),inactive,inactive,5.01 µM (active),6.31 µM (active),inactive,inactive,4.26 µM (active),inactive,inactive,inactive,inactive,inactive,2.51 µM (active),inactive,inactive,inactive,inactive,inactive,inactive
CN1CC[C@H](CN2c3ccccc3Sc3ccccc32)C1,32.2 µM (active),10 µM (active),11.2 µM (active),6.31 µM (active),11.2 µM (active),inactive,15.1 µM (active),,12.6 µM (active),13.5 µM (active),11.2 µM (active),,,2 µM (active),11.2 µM (active),8.91 µM (active),,11.2 µM (active),11.2 µM (active),
C/C=C\c1ccc(OC)cc1,inactive,inactive,inactive,inactive,inactive,inactive,inactive,inactive,inactive,inactive,inactive,inactive,inactive,inactive,inactive,inactive,inactive,inactive,inactive,inactive
C1OCOCO1,inactive,inactive,inactive,inactive,inactive,inactive,inactive,inactive,inactive,inactive,inactive,inactive,inactive,inactive,inactive,inactive,inactive,inactive,inactive,inactive
CC(C)(CO)C(O)C(=O)NCCCC(=O)O (centres undefined),inactive,,,,,,16.9 µM (active),,,,,inactive,inactive,,,,inactive,,,inactive
CN(C)CCCCCCN(C)C,,inactive,inactive,inactive,inactive,inactive,inactive,inactive,inactive,inactive,inactive,inactive,inactive,inactive,inactive,inactive,inactive,inactive,inactive,inactive
NC1=NC(S)C2N=CN=C2N1 (centres undefined),1.44 µM (active),inactive,inactive,inactive,inactive,inactive,inactive,inactive,inactive,inactive,inactive,inactive,inactive,inactive,inactive,inactive,inactive,inactive,inactive,inactive
S=C1NC=NC2N=CNC12 (centres undefined),2.87 µM (active),inactive,inactive,inactive,inactive,10.7 µM (active),,inactive,inactive,,inactive,inactive,inactive,inactive,inactive,inactive,inactive,inactive,inactive,inactive
O=C(O)c1cc(O)c2c(c1)[C@H]([C@H]1c3cc(C(=O)O)cc(O)c3C(=O)c3c(O[C@@H]4OC(CO)C(O)C(O)C4O)cccc31)c1cccc(O[C@@H]3OC(CO)C(O)C(O)C3O)c1C2=O (some centres undefined),inactive,inactive,inactive,inactive,inactive,,,inactive,inactive,15.1 µM (active),inactive,inactive,inactive,inactive,inactive,inactive,inactive,inactive,inactive,inactive
